We go through eight molecules from PubChem BioAssay.

Assay [1] concerns Wnt5a (protein binding on small-molecule microarray). Description: small molecules binding Wnt5a protein – biophysical, small-molecule microarray, 635/667 nm fluorescence, primary screen (AID 1142).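 Note: fluorescence read at 667 nm with signal to noise per printed feature.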 Conditions: 635 nm fluorescence, higher = more signal.
Assay [2] is described as follows: ATP-based viability of Huh7 replicon cells – cell-based, CellTiter-Glo luminescence, basal, 48 h, cytotoxicity control for HCV replication inhibitor project, primary screen (AID 1143).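 Note: Huh7 hepatoma cells carrying a hepatitis C replication reporter with no stimulus; test concentration not given here.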 Conditions: higher = more signal, called active from +8 up or from −8 down. On the technique in general: A replicon is a self-replicating genome or part of one, used to study replication in cells.

A short description of assay [3]: Pseudomonas biofilm growth suppression – PAO1 strain, BacTiter-Glo luminescence, LB-PBS, primary screen (AID 1144). Conditions: P. aeruginosa PAO1 biofilm, 12 h, higher = more signal.
Assay [4] is described as follows: basal CRE-LacZ reporter activity in PC12 – cell-based, unstimulated, primary screen (AID 1145). Conditions: no forskolin, luminescence, 4.5 h, higher = more signal, called active from +8 up or from −8 down.
A short description of assay [5]: forskolin-driven CRE-LacZ activity in PC12 – cell-based, CRE-LacZ reporter, forskolin-stimulated, primary screen (AID 1146).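 Note: PC12 cells with 6xCRE LacZ reporter stimulated by forskolin 10 µM; beta-galactosidase reporter signal reflecting CREB driven transcription.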 Conditions: luminescence, 4.5 h, higher = more signal, called active from +8 up or from −8 down.
In assay [6] the target is Streptavidin (Streptomyces avidinii) (UniProt P22629). Description: compounds binding control protein streptavidin – biophysical, small-molecule microarray, 635/667 nm fluorescence, artefact control for SMM compound annotation, primary screen (AID 1147).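 Note: signal reflects streptavidin binding to arrayed compounds as a control protein.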 Conditions: higher = more signal.
A short description of assay [7]: probe aInhba binding on compound microarray – biochemical, small-molecule microarray, 635/667 nm fluorescence, primary screen (AID 1148).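 Note: score merges 667nm spot fluorescence with signal-to-noise for antibody binding to printed compounds.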 Conditions: higher = more signal.
Assay [8] addresses Torsin-1A (Homo sapiens) (UniProt O14656). The assay is described as follows: TOR1A wild-type binding on microarray – cell lysate, small-molecule microarray, lysate, 635/667 nm, primary screen (AID 1149). Conditions: COS7 hTOR1A-WT lysate, 635 nm fluorescence, higher = more signal.
Assay [9] has the same target. The assay is described as follows: torsin A mutant lysate binding on microarrays – cell lysate, small-molecule microarray, COS7 lysate, 635/667 nm fluorescence, primary screen (AID 1150).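 Note: score pools 667 nm emission and signal to noise measuring lysate protein binding.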 Conditions: COS7 hTOR1A mutant lysate, 635 nm fluorescence, higher = more signal.
Assay [10] relates to Sonic hedgehog protein (Shh). The assay is described as follows: Sonic hedgehog microarray binding compounds – biochemical, small-molecule microarray, 635/667 nm fluorescence, primary screen (AID 1151).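 Note: Shh protein binding to compounds spotted on small-molecule microarray slides; score combines spot fluorescence intensity with signal-to-noise across triplicate slides.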 Conditions: 635 nm fluorescence, higher = more signal.
The nature of assay [11]: optical density shifts of acrAB sulA E. coli – strain DRC41, OD650, 48 h, E. coli filamentation inducer project, primary screen (AID 1152).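 Note: E. coli MC1000 strain DRC41 lacking acrAB efflux pump and sulA.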 Conditions: higher = more signal, called active from +8 up or from −8 down.
Assay [12] can be described thus: probe aLefty1 binding on compound microarray – biochemical, small-molecule microarray, 635/667 nm fluorescence, primary screen (AID 1153).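 Note: score merges spot fluorescence with signal-to-noise ratio from the scanned slide images.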 Conditions: higher = more signal.
Assay [13] can be described thus: plasmodial surface anion channel blockers, osmotic lysis – cell-based, P. falciparum Indochina, OD700, 1 h, primary screen (AID 1154). Conditions: P. falciparum Indochina infected RBC osmotic lysis, higher = more signal, called active from +8 up or from −8 down.
A short description of assay [14]: plasmodial surface anion channel blockers, osmotic lysis – cell-based, P. falciparum Indochina, OD700, 2 h, primary screen (AID 1155).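 Note: lysis reports solute entry through the parasite surface anion channel PSAC.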 Conditions: P. falciparum Indochina infected erythrocytes, higher = more signal, called active from +8 up or from −8 down.
Assay [15] in a line: changes in parasitized red cell lysis, either direction – P. falciparum Indochina, OD700, 3 h, PSAC antagonist project, primary screen (AID 1156). Conditions: P. falciparum-infected erythrocytes, osmotic lysis, higher = more signal, called active from +8 up or from −8 down.
Assay [16] in a line: plasmodial surface anion channel blockers, osmotic lysis – cell-based, P. falciparum Indochina, OD700, 18 h, primary screen (AID 1157). Conditions: P. falciparum Indochina infected erythrocytes, osmotic lysis OD700, 18 h; higher = more signal, called active from +8 up or from −8 down.
Assay [17] is described as follows: S6 kinase pathway phospho-S6 level changes – cell-based, A549, cytoblot, luminescence, serum-stimulated, primary screen (AID 1158).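 Note: serum-stimulated A549 lung adenocarcinoma cells; signal is phosphorylated S6 detected by cytoblot immunostaining with HRP secondary.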 Conditions: 5 h, higher = more signal.
In assay [18] the target is NADPH oxidase 2 (Homo sapiens) (UniProt P04839). Description: compounds shifting NOX2 Amplex Red fluorescence – cell-based, HEK293-NOX2, PMA-stimulated, NOX inhibitor project, primary screen (AID 1159). Note: test concentration not given here. Conditions: 45 min, higher = more signal, called active from +8 up or from −8 down.
For assay [19], the target named is NADPH oxidase 4 (Homo sapiens) (UniProt Q9NPH5). The assay is described as follows: compounds shifting NOX4 Amplex Red fluorescence – cell-based, HEK293-NOX4, tetracycline-induced, NOX inhibitor project, primary screen (AID 1160). Conditions: HEK293-NOX4, Amplex Red H2O2 fluorescence, 45 min; higher = more signal, called active from +8 up or from −8 down.
In assay [20] the target is NADPH oxidase 5 (Homo sapiens) (UniProt Q96PH1). Description: compounds shifting NOX5 Amplex Red fluorescence – cell-based, HEK293-NOX5, NOX inhibitor project, primary screen (AID 1161). Conditions: HEK293-NOX5, ionomycin, 45 min, higher = more signal.

Activity calls are given as the source filed them. Unless noted, the rule behind the calls is not given here.

NADPH oxidase 4 (Homo sapiens), sequence (Q9NPH5 whole entry, looked up): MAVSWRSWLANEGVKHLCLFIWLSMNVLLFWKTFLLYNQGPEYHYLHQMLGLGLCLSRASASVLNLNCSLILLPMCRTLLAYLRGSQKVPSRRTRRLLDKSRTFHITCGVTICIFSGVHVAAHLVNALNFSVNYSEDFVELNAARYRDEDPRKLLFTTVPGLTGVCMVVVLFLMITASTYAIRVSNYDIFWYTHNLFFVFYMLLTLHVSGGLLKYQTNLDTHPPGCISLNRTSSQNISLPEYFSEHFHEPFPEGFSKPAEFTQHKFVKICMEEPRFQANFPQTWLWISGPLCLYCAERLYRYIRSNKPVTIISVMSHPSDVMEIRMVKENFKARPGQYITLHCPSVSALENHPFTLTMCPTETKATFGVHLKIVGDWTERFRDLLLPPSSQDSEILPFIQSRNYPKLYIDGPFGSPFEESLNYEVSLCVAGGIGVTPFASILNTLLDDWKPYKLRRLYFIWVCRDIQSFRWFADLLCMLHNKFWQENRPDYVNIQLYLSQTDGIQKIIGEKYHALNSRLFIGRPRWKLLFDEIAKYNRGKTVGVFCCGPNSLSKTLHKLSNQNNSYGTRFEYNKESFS
Streptavidin (Streptomyces avidinii), sequence (P22629 whole entry, looked up): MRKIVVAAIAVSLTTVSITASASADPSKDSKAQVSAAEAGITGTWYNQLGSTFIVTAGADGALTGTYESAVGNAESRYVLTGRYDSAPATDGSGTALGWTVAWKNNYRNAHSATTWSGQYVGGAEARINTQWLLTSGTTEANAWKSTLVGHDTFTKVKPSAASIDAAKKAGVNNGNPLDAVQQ
NADPH oxidase 5 (Homo sapiens), sequence (Q96PH1 whole entry, looked up): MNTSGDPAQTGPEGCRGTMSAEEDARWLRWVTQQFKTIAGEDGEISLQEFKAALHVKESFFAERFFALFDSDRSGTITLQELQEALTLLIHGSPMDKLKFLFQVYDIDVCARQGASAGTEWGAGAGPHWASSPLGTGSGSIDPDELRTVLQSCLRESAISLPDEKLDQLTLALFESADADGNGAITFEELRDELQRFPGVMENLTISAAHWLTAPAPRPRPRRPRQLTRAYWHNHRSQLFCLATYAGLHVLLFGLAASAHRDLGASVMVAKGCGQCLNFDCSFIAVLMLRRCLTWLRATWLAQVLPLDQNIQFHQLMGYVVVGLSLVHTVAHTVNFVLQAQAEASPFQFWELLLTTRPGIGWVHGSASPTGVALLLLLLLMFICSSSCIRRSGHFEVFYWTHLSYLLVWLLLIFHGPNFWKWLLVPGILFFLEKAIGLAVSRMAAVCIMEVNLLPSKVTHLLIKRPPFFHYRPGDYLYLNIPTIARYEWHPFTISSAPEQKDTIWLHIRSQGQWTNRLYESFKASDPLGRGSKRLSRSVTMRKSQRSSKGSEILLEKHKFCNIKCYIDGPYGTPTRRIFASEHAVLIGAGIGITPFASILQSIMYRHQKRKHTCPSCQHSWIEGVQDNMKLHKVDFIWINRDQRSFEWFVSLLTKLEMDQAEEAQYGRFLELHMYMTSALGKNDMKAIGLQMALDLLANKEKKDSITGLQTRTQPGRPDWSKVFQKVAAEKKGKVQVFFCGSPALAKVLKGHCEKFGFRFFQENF
NADPH oxidase 2 (Homo sapiens), sequence (P04839 whole entry, looked up): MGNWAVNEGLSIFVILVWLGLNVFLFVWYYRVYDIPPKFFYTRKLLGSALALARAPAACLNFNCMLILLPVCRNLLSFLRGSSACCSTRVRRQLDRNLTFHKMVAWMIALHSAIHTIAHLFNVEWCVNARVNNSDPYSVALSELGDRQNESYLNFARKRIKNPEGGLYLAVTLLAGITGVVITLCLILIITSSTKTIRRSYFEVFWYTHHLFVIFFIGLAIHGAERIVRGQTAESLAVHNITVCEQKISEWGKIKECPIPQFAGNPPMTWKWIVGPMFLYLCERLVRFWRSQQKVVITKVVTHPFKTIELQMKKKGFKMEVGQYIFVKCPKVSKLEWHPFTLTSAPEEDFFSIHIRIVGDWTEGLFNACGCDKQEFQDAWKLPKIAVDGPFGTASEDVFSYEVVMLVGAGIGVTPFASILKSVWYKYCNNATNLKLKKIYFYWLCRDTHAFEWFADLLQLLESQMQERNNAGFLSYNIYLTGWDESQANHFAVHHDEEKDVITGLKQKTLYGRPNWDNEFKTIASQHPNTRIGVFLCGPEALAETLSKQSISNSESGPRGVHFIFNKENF
Torsin-1A (Homo sapiens), sequence (O14656 whole entry, looked up): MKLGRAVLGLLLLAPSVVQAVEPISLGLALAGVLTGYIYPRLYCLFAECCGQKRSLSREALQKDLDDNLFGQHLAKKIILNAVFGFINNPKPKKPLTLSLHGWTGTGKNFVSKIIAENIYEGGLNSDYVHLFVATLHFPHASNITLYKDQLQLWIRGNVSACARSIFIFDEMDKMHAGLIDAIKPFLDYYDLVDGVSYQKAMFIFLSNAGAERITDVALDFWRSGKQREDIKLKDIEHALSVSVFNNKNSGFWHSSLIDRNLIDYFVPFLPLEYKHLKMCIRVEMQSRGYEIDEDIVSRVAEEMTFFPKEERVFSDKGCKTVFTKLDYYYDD

Consider `CC[C@@H]1[C@@H]2C3C(=O)N(CC)C(=O)C3CC(=O)[C@@H]2[C@H](c2ccc(C)cc2)N1S(=O)(=O)c1ccc(C)cc1` (stereo not given in full), for which the composite z-score is 0.513 in assay [1]; 0.492 in assay [6]; -0.0523 in assay [7]; -0.087 in assay [8]; 0.645 in assay [9]; 1.18 in [10]. The composite z-score in [12] is -0.149. For the same molecule, the z-score in [2] is -3.1 (inactive); in assay [3], -1.88 (inactive); in assay [4], -0.424 (inactive); in [5] it was -0.42 (inactive); in assay [11], 1.29 (inactive); in assay [13], 1.39 (inactive). For the same molecule, the z-score is 0.0985 (inactive) in [14]; -0.511 (inactive) in assay [15]; -1.35 (inactive) in assay [16]; 1.04 in assay [17]; 1.04 (inactive) in assay [18]; 0.451 (inactive) in assay [19]. The z-score in [20] turned out to be 2.06.
For `[N-]=[N+]=NCc1ccccc1[C@H]1OC(c2ccc(OCCCO)cc2)=N[C@@]1(Cc1ccccc1)C(N)=O`, the composite z-score is 0.765 in [1]; 2.31 in assay [6]; 0.278 in assay [7]; 0.217 in [8]; 0.65 in assay [9]; -1.13 in assay [10]. This molecule also registered a composite z-score in [12] of 0.174. For the same molecule, the z-score in assay [2] was -1.18 (inactive); in assay [3], -0.293 (inactive); in assay [4], 0.479 (inactive); in assay [5] it was -1.43 (inactive); in assay [11] it was 0.0183 (inactive); in assay [13] it was 25.2 (active). The z-score is 15.2 (active) in [14]; 1.79 (inactive) in assay [15]; 2.75 (inactive) in assay [16]; 0.534 in assay [17]; -0.17 (inactive) in assay [18]; 1.21 (inactive) in [19]. In addition, the z-score in assay [20] is 1.2.
Consider `COC(=O)[C@@]1(Cc2ccccc2)[C@H]2c3cc(C(=O)N4CCCC4)n(CCO)c3C[C@H]2CN1C(=O)c1ccccc1`, for which the composite z-score in assay [1] is 1.42; in [6] it was 1.97; in assay [7], 1.4; in assay [8], 3.21; in assay [9], 3.41; in assay [10], -1.01. Besides, in [12], the composite z-score was 1.89. In addition, the z-score was -1.08 (inactive) in assay [2]; 0.0984 (inactive) in assay [3]; -0.189 (inactive) in assay [4]; 0.0581 (inactive) in assay [5]; -0.258 (inactive) in assay [11]; 0.0574 (inactive) in assay [13]. Also, the z-score in assay [14] is -0.644 (inactive); in assay [15], -0.513 (inactive); in assay [16], -1.61 (inactive); in assay [17], 1.33; in assay [18], 0.661 (inactive); in assay [19], -0.517 (inactive). In addition, the z-score in assay [20] was -2.49.
For the molecule `COCCOC(=O)N1C(=O)[C@@]2(c3cc(C#CCCO)ccc31)[C@H](C(=O)NC[C@H](O)c1ccccc1)[C@H]1C(=O)O[C@H](c3ccccc3)[C@H](c3ccccc3)N1[C@@H]2c1ccccc1OCCO`, the composite z-score in [1] is 0.524; in assay [6] it was 0.562; in [7], 0.413; in assay [8], 1.19; in [9], 0.597; in [10] it was 1.35. Further, the composite z-score in assay [12] was found to be 0.213. Further, the z-score in assay [2] is -1.34 (inactive); in [3], 1.59 (inactive); in assay [4], -0.0607 (inactive); in assay [5], 0.172 (inactive); in assay [11] it was -0.0118 (inactive); in assay [13], 2.52 (inactive). In addition, the z-score is 0.963 (inactive) in assay [14]; -0.654 (inactive) in assay [15]; 0.705 (inactive) in [16]; -0.18 in [17]; 1.54 (inactive) in assay [18]; 0.992 (inactive) in assay [19]. Also, in assay [20], the z-score turned out to be 1.17.
In the case of `CC(C)C[C@@H]1NC(=O)[C@@H]2C[C@H](C(=O)NCCCC[N+](C)(C)C)[C@H](c3cccc(OCCO)c3)N2C1=O`, the composite z-score in assay [1] is 0.379; in [6], 0.154; in assay [7] it was -0.025; in assay [8], 1.3; in assay [9], 0.66; in [10], 2.11. In assay [12], this molecule yielded a composite z-score of 0.115. The z-score in assay [2] is 0.347 (inactive); in assay [3], -0.595 (inactive); in assay [4], -0.943 (inactive); in [5], -0.231 (inactive); in assay [11] it was -0.44 (inactive); in assay [13], 3.73 (inactive). For the same molecule, the z-score in [14] was 1.16 (inactive); in assay [15], -0.369 (inactive); in assay [16], 0.645 (inactive); in [17] it was -0.102; in [18], -1.2 (inactive); in [19], -0.152 (inactive). Also, the z-score in [20] was -0.372.
Take `C=CCOC(=O)[C@H]1[C@@H]2C(=O)O[C@@H](c3ccccc3)[C@@H](c3ccccc3)N2[C@@H](c2ccc(OCCOC(=O)[C@H]3C[C@H]4C(=O)N[C@@H](CCCCN(C)C)C(=O)N4[C@H]3c3ccc(O)cc3)cc2)[C@]12C(=O)Nc1ccccc12`: the composite z-score in assay [1] was 0.468; in assay [6], -0.0375; in assay [7] it was 0.0748; in [8] it was 0.539; in assay [9], 0.674; in assay [10], 1.42. Besides, the composite z-score in assay [12] worked out at 1.13. Besides, the z-score is -1.73 (inactive) in assay [2]; -0.063 (inactive) in assay [3]; -0.122 (inactive) in [4]; -0.322 (inactive) in assay [5]; -0.558 (inactive) in assay [11]; -0.862 (inactive) in [13]. Moreover, the z-score was 0.332 (inactive) in assay [14]; 3.2 (inactive) in assay [15]; 0.522 (inactive) in assay [16]; -0.259 in [17]; 2.21 (inactive) in assay [18]; 1.05 (inactive) in [19]. Also, the z-score in assay [20] worked out at 0.576.
As for `C=CCNC(=O)[C@H]1[C@@H]2C(=O)O[C@@H](c3ccccc3)[C@@H](c3ccccc3)N2[C@@H](c2ccc(OCCO)cc2)[C@]12C(=O)N(C(=O)OCCOC)c1ccc(C#CC3=CCCCC3)cc12`, the composite z-score in assay [1] was -0.0184; in [6], 0.716; in assay [7] it was 0.18; in assay [8], 0.689; in [9] it was 0.868; in assay [10], 1.32. The composite z-score in [12] amounted to 0.213. For the same molecule, the z-score in assay [2] was -4.77 (inactive); in assay [3] it was 1.09 (inactive); in [4], -0.0647 (inactive); in assay [5], -0.638 (inactive); in assay [11], 1.1 (inactive); in assay [13], 2.13 (inactive). Further, the z-score was 1.76 (inactive) in assay [14]; 0.178 (inactive) in assay [15]; 0.948 (inactive) in assay [16]; 0.632 in assay [17]; 1.99 (inactive) in [18]; 0.421 (inactive) in assay [19]. Further, the z-score in assay [20] was found to be 2.48.
As for `CC(C)CCC[C@@H](C)[C@H]1CC[C@@]2(C)C3=C(CC[C@]12C)[C@@]1(C)CC[C@H](OC(=O)C(C)(C)C)C(C)(C)C1CC3` (stereo not given in full), the composite z-score is 0.228 in assay [1]; 0.122 in [6]; -0.186 in assay [7]; 0.89 in assay [8]; 0.31 in assay [9]; 0.836 in assay [10]. The composite z-score in assay [12] was -0.374. The z-score is -2.46 (inactive) in assay [2]; -0.738 (inactive) in [3]; 0.12 (inactive) in [4]; -1.2 (inactive) in [5]; 0.836 (inactive) in assay [11]; -0.0452 (inactive) in assay [13]. For the same molecule, the z-score in assay [14] was -0.698 (inactive); in assay [15] it was -0.647 (inactive); in assay [16], -1.07 (inactive); in assay [17], 2.9; in assay [18], 0.249 (inactive); in [19], 0.4 (inactive). For the same molecule, in [20], the z-score is 1.29.
